Data taken from ChEMBL document CHEMBL4513141, “CO-ADD screening of NIH (USA) - Clinical Collection” (2021).
Measured potencies and affinities stand elsewhere.

These compounds were tested on Cryptococcus neoformans. Conditions: Concentration 20 uM; ASSAY_TEST Inhibition of Fungal Growth; detection method Resazurin; Absorption (OD600-OD570); plate type 384well; NBS; CORNING #3640.

Row | SMILES | Inhibition
1 | CC[C@]1(O)CC[C@H]2[C@@H]3CCC4=CCCC[C@@H]4[C@H]3CC[C@@]21C [ETHYLESTRENOL] | -2.32%
2 | CCC1(c2ccc(N)cc2)CCC(=O)NC1=O (stereo not drawn) [AMINOGLUTETHIMIDE] | -5.32%
3 | Cl.N=C(N)NC(=O)c1nc(Cl)c(N)nc1N.O.O [AMILORIDE HYDROCHLORIDE] | -6.3%
